Laboratory results as given in ChEMBL document CHEMBL3988442, “University of Dundee, Small-Polar-MMV Screening Library” (2021).
Screen size: about 38,000 compounds; about 1,200 (3.2%) showed an effect of 50% or more. The median lay at about -58%. The list comes from a sample in which strong results are over-represented; it also holds similar structures and randomly drawn compounds.

What follows are compounds tested on Plasmodium falciparum (assay: Calibr Malaria Delayed Death Assay SOP). Conditions: concentration 4.99e-06 (unit not given; other assays of the set use mol/L).
Format: functional, organism-based
Design: scale not given: in the data most compounds retested in dose-response had high values

| Compound | Percent Effect [%] |
| --- | --- |
| CSCCN1C(=O)CC(C)(c2ccc(Br)cc2)C1=O (configuration not stated) | -78.64 |
| O=C(Nc1nccs1)C1CCCN1Cc1ccccn1 (configuration not stated) | 93.51 |
| COc1ccc(N2CCN(C(=O)c3nc(Cl)sc3C(C)C)CC2)cc1 | -116.1 |
| CCN(CC)Cc1ccc(C(=O)NC2CCc3cc(F)ccc32)o1 (configuration not stated) | 13.89 |
| Cn1nc(CNC(=O)C2CCN(S(C)(=O)=O)CC2)cc1C1CC1 | -29.39 |
| O=C(C1CC(=O)N(c2n[nH]c3cc(Br)ccc23)C1)N1CCOCC1 (configuration not stated) | -162.5 |
| O=S(=O)(NCC1(c2cccs2)CCOCC1)c1ccc2c(c1)OCCO2 | -63.38 |
| Cc1cc(=O)[nH]c(=O)n1COCc1ccccc1 | -164.1 |
| CN1CCC(N(C)C[C@H]2CC[C@@H](Cc3ccc4occc4c3)O2)CC1 | 85.36 |
| OCCCN1CCc2[nH]nc(C(c3ccccc3)c3ccccc3)c2C1 | 71.73 |
| CCN1CCN(S(=O)(=O)c2cc(C)c(Cl)cc2C)CC1 | 16.43 |
| O=C(CCn1cccc1)N1CCc2[nH]nc(COc3ccccc3)c2C1 | -21.18 |
| COc1ccc(-c2cc(CNc3ncnc4c3CCNCC4)no2)cc1 | 13.56 |
| Cc1nc2ccccc2nc1CN1CCCC1Cn1cccn1 (configuration not stated) | 67.78 |
| Cc1cccc(-n2nnnc2C(C)(C)Nc2ccccc2C)c1 | -66.56 |
| Cc1cc(C)n(CC(C)NCCN2CCc3ccccc32)n1 (configuration not stated) | 52.4 |
| CS(=O)(=O)C1CCN(S(=O)(=O)Cc2cccc(F)c2)CC1 | -94.28 |
| CC(=O)Nc1nc(C2CCN(C(=O)c3ccncc3)CC2)cs1 | 10.73 |
| CO[C@H]1CC[C@H]2[C@H]1OCCN2C(=O)c1nn(C)c2ccccc12 | -87.32 |
| Cc1ncc(CNCC(C)O)c2cc(C(=O)c3ccc(Br)cc3)oc12.Cl (configuration not stated) | 8.12 |
| Cn1cc(N2CC3(CCN(Cc4cccnc4)CC3)OCC2=O)cn1.O=C(O)C(F)(F)F.O=C(O)C(F)(F)F | -71.74 |
| O=C(NC[C@H]1OC[C@@H]2CN(Cc3ccco3)CC[C@@H]21)c1cscn1.O=C(O)C(F)(F)F | -201.4 |
| CC(C)Nc1nc2c(s1)C(=O)CN(C(=O)NCc1ccccc1)C2 | -132.7 |
| COc1ccc(CN(Cc2cncn2C)CC2CCCO2)cc1.O=C(O)CC(O)(CC(=O)O)C(=O)O (configuration not stated) | -5.826 |
| Cc1nc(C(=O)N2CCN(S(C)(=O)=O)CC2)c(-c2ccccc2)s1 | -18.55 |
| O=C(O)C(F)(F)F.c1ccc(C[C@H]2CN(Cc3nccs3)CC[C@@H]2OCC2CC2)cc1 | 38.1 |

| Compound | Percent Effect [%] |
| --- | --- |
| CC(C)Cc1nc(OCC(=O)O)c(C#N)c2c1CCCC2 | -37.32 |
| CC(C)c1nccn1C1CCCN(C(=O)c2nccnc2N)C1 (configuration not stated) | -27.69 |
| CO[C@@H]1CCN(c2ncc(F)cn2)[C@@H]2CN(Cc3cccnc3)C[C@@H]21.O=C(O)C(F)(F)F.O=C(O)C(F)(F)F.O=C(O)C(F)(F)F | -59.6 |
| COc1cccc(C(=O)N2CCN(CC(O)c3ccccc3)CC2)c1 (configuration not stated) | -38.78 |
| CC(C)Oc1ncnc2c1CCN(Cc1ccoc1)CC2.O=C(O)C(F)(F)F | 29.43 |
| CCC(C)N(Cc1ccc(C)cc1)Cc1c[nH]c(C)n1 (configuration not stated) | 77.78 |
| O=C(NC1CCN(c2cccc(C(F)(F)F)n2)CC1)C1CC1 | -20.01 |
| Cc1c[nH]c(CN2CCCCC2CCn2ccnc2C)c(C)c1=O (configuration not stated) | -167.9 |
| COc1ccccc1OC1CN(C(=O)Cc2c(C)nc3ccccn23)C1 | -26.12 |
| CCn1c(=O)nc(N)c2c(-c3ccc(OC)cc3)csc21 | -67.94 |
| Oc1ccc(N2CCC(Cc3ccccc3)CC2)nn1 | -73.68 |
| CC(C)CN1CCCC2(CCN(c3ccccn3)C2)C1.O=C(O)C(F)(F)F (configuration not stated) | 70.33 |
| Cc1ncoc1C(=O)N1CCOC(CC2CCCCC2)C1 (configuration not stated) | -117.2 |
| CCN1CC2(CC1=O)CN(C(=O)c1ccoc1)CCN(C(=O)N(C)C)C2 (configuration not stated) | -39.9 |
| O=C(CCS(=O)(=O)c1ccccc1)NCCCn1cccn1 | -18.78 |
| CCCN1CCc2nc(N3CCOCC3)nc(NC(C)C)c2C1 | -40.15 |
| CN(C)CCNCC1COCc2c(-c3ccnn3C)nnn2C1 (configuration not stated) | -61.69 |
| CCC(O)Cn1cc(C2=CCN(Cc3ccc(OC)cc3)CC2)cn1 (configuration not stated) | 67.35 |
| CN1CCNC(=O)C12CCN(Cc1ccco1)CC2.O=C(O)C(F)(F)F.O=C(O)C(F)(F)F | -34.77 |
| Cc1nc(CCC(=O)NCC(N)=O)cc(C2CCNCC2)n1 | -86.52 |
| CN1C(Cn2cccn2)C[C@@H]2CN(Cc3cnn(C)c3)CC[C@@H]21 (some centres not stated) | -48.63 |
| CC(C)Nc1ncnc2c1CCN(Cc1nccn1C)CC2.O=C(O)C(F)(F)F.O=C(O)C(F)(F)F | -41.64 |
| CN1CCC(C(=O)N2CCN(Cc3cccc(Cl)c3)CC2)CC1=O (configuration not stated) | -101.4 |
| COc1ccc(CN2CCCC2c2cccc(F)c2)c(OC)c1OC (configuration not stated) | 58.64 |
| CN(C)[C@@H]1CO[C@H](CNC(=O)Nc2ccccc2)[C@H]1O | -62.35 |
| O=C(CCOc1cccc(F)c1)N1CCCC1Cn1cccn1 (configuration not stated) | -132.8 |

| Compound | Percent Effect [%] |
| --- | --- |
| Cc1ccc(C2CN(CCS(C)(=O)=O)CCO2)c(C)c1 (configuration not stated) | -57.06 |
| CCC(=O)N1CCC2(C=C(C(=O)N(C)C)c3ccccc32)CC1 | -96.59 |
| CNC(=O)Cn1c(CO)cnc1SCc1ccccc1Cl | -84 |
| CC(C)CNC(=O)c1cccc(Oc2ccc3nncn3n2)c1 | -53.64 |
| CN(C)c1cc(C(=O)NCc2cccnc2-n2cncn2)ccn1 | -24.53 |
| CN(C)C1Cc2ccccc2N(S(=O)(=O)c2cccc(C#N)c2)C1 (configuration not stated) | 75.93 |
| CC(=O)N1CCC(=O)N(C2CCCC2)Cc2ccccc21 | -73.21 |
| O=C1CN(C(=O)c2ccc(F)cc2)CC(O)CN1Cc1cccs1 (configuration not stated) | 88.73 |
| CN1C(=O)CC(c2cnn(C)c2)C12CCN(C(=O)c1ccco1)CC2 (configuration not stated) | -26.83 |
| Cc1cc(C)n2c(CCCNS(=O)(=O)c3cccs3)nnc2n1 | -65.33 |
| CCn1ccnc1CN1CCCC(CO)(Cc2cccc(Cl)c2)C1 (configuration not stated) | 76.24 |
| CCn1ccnc1C1CCN(Cc2c(F)cccc2F)CC1 | -140 |
| COc1ncc(CN(CCN(C)C)Cc2ccc(C)s2)cn1 | -3.016 |
| COCC1CN(Cc2ccoc2)Cc2nn(CC3CC3)cc21.O=C(O)C(F)(F)F (configuration not stated) | -62.03 |
| CC(C)N1CCC2(CC1)C(=O)N(c1cccnc1)c1c(F)cccc12.Cl | 48.28 |
| CO[C@@H]1CCN(Cc2ccoc2)C[C@@H]1Cc1ccccc1.O=C(O)C(F)(F)F | 88.6 |
| CCn1cc(CNCC(c2ccc(Cl)cc2)n2cccn2)cn1 (configuration not stated) | 59.81 |
| c1ccc(CCN2CCN(c3ccc4nncn4n3)CC2)nc1 | -102.7 |
| CCN1CCCC(CNC(=O)CCc2ccc(OC)c(F)c2)C1 (configuration not stated) | -76.38 |
| CN(CCCc1cc(-c2ccc(F)cc2)n[nH]1)C(=O)CCn1cncn1 | -232.6 |
| CCn1cc(CN2CCCN(C3Cc4ccccc4C3)CC2)cn1 | 8.565 |
| CCOc1ccccc1NC(=O)NCCc1ccoc1 | -120.2 |
| COc1cc(C2CC(=O)Nc3c2nc2n3CCCC2)cc(OC)c1O (configuration not stated) | -209 |
| CCOc1ccc(CNCCCn2ccnc2)cc1Br | 79.67 |
| O=C(CCn1ccnn1)N1CCCC(n2cncn2)C1 (configuration not stated) | -95.7 |
| CN(C)[C@@H]1CCN(S(=O)(=O)c2cn(C)cn2)[C@H]1Cc1cccnc1.O=C(O)C(F)(F)F.O=C(O)C(F)(F)F.O=C(O)C(F)(F)F | -62.43 |

| Compound | Percent Effect [%] |
| --- | --- |
| CCN1CCn2c(C)cnc2C12CCN(C(=O)Cc1ccccc1)CC2.O=C(O)C(F)(F)F.O=C(O)C(F)(F)F | -58.2 |
| COc1cc(NC(=O)c2ccc(Cl)cc2F)c(C(=O)N(C)C)cc1OC | -107.3 |
| COc1cccc([C@@H]2CCN(Cc3c[nH]c(C)n3)C[C@H]2O)c1 | -37.12 |
| Cc1noc(C)c1CN1C[C@@H]2CC(F)(F)C[C@@H]2C1.O=C(O)C(F)(F)F | -65.49 |
| CC(C)c1nc(N2CC(N3CCCCC3C)C2)c2cnn(C)c2n1 (configuration not stated) | -59.85 |
| COCCn1ccnc1C1CCCN(c2ncnc3c(C)csc23)C1 (configuration not stated) | -130.5 |
| CC(O)CN1CCN(Cc2cccc(C(=O)N(C)C)c2)CC1 (configuration not stated) | -48.6 |
| Fc1ccc2[nH]c(C3CCCN3Cc3c[nH]cn3)nc2c1 (configuration not stated) | 80.29 |
| Cc1ccc(-c2cc(C(F)(F)F)nc(N3CCOCC3)n2)s1 | -16.11 |
| O=C1CCCN1CCN1CCCC(c2ccn[nH]2)C1 (configuration not stated) | 13.33 |
| O=C(c1cccnc1O)N(CCO)Cc1cc(Br)ccc1F | -29.02 |
| CCn1ncc2c1CCCC2NCC1=Cc2ccccc2OC1 (configuration not stated) | -139.8 |
| CC(C)c1cc(C(=O)NC2CCN(CC(N)=O)CC2)nn1C(C)(C)C | -153 |
| O=C(C1CCOCC1)N1C[C@H]2CCC[C@@]2(COc2cccnc2)C1.O=C(O)C(F)(F)F | -16.46 |
| Cc1nc(CNC(=O)Nc2cc(F)ccc2OC(F)F)no1 | -136.5 |
| COCC(O)CN1CCC(=O)N(Cc2ccccc2)Cc2ccccc21 (configuration not stated) | -18.3 |
| COC(=O)c1cc2c(=O)n(C3CC3)ccc2nc1C | -61.53 |
| Cc1nc(NCc2coc(-c3ccccc3)n2)cc(C2CCNCC2)n1 | -7.041 |
| CCC(CNC(=O)c1ccccc1Br)N1CCc2ccccc2C1 (configuration not stated) | 39.24 |
| O=C1CC2(CCN(CCCF)CC2)CN1Cc1cc(F)cc(F)c1 | 33.68 |
| O=C(c1ccco1)N1CC(S(=O)(=O)c2ccc(Cl)cc2)C1 | -88.3 |
| CC(=O)N1CCN(c2cc(N3CCOCC3)cnn2)CC1 | -46.73 |
| CN1CC2(CCN(c3ncnc4c3CCNC4)CC2)OC1=O | -26.92 |
| CCOC(=O)c1cnn(-c2cc(Oc3ccccc3C)ncn2)c1N | -71.43 |
